# PubChem BioAssay
# Results with a measured potency or affinity are listed apart. A number with no mark means an inactive call. Calls of active or inactive are those of the source.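 Rule for the calls: active = a dose-response fit showing signal loss, with half-maximal concentration no higher than twice the top tested dose; inconclusive = flat fit between 30% and 70% signal loss, or poor fit; inactive = the rest.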
# Test: viability loss in HepG2 hepatoma cells – cell-based, cherry-picks, set 2, cytotoxicity control, dose response (AID 687002)
# Conditions: ATP luminescence (CellTiter-Glo), 48 h; series mostly up to 26 µM; activity change, negative = cytotoxicity: at the top concentration
Compound,"activity change, negative = cytotoxicity",outcome
C[C@@H]1CN([C@H](C)CO)S(=O)(=O)c2ccc(C#CC3CC3)cc2O[C@H]1CN(C)CC1CCOCC1,-0.77%,–
C[C@H](O)C#Cc1ccc2c(c1)O[C@H](CN(C)Cc1ccncc1)[C@H](C)CN([C@H](C)CO)S2(=O)=O,14.7%,–
Cc1noc(C)c1NC(=O)N(C)C[C@H]1OCCCC[C@H](C)Oc2ccc(NC(=O)NC(C)C)cc2C(=O)N([C@@H](C)CO)C[C@@H]1C,4.67% [at 23.5 µM],–
CCN(Cc1ccccc1)C(=O)COc1ccccc1,-0.157%,–
COC(=O)C1=C(C)N(Cc2ccc(Br)cc2)C(=S)NC1c1ccc(F)cc1 (centres undefined),–,inactive
COc1ccccc1CNC(=S)NCc1ccc(Cl)cc1,9.58%,–
C[C@H]1CN([C@@H](C)CO)C(=O)Cc2cc(N(C)C)ccc2O[C@@H]1CN(C)C(=O)Nc1ccc(C(F)(F)F)cc1,10.3%,–
Cc1noc(C)c1S(=O)(=O)Nc1ccc2c(c1)CC(=O)N([C@H](C)CO)C[C@H](C)[C@H](CN(C)S(=O)(=O)c1cccs1)O2,-5.5% [at 23.5 µM],–
CCCNC(=O)C[C@@H]1CC[C@@H]2[C@H](COc3ccc(NC(=O)CCC)cc3C(=O)N2C)O1,-4.61%,–
Cc1cccc(-c2ccc([C@H]3[C@H](CO)N4CCCCN(C(=O)c5ccc6c(c5)OCO6)C[C@@H]34)cc2)c1,12.2%,–
Cc1ccc(CSc2ncnc3c2cnn3-c2ccc(C)cc2)cc1,-9.7%,–
C[C@@H]1CN([C@H](C)CO)C(=O)c2cc(NC(=O)Nc3cccc4ccccc34)ccc2O[C@@H]1CN(C)C(=O)Nc1ccccc1,8.79%,–
CC(C)CC#Cc1cnc2c(c1)C(=O)N([C@H](C)CO)C[C@H](C)[C@H](CN(C)C(=O)c1cccnc1)O2,19.7%,–
C[C@@H]1CN([C@@H](C)CO)C(=O)c2cc(NC(=O)Nc3ccccc3)ccc2O[C@@H]1CN(C)C(=O)Nc1cccc2ccccc12,4.81%,–
O=C(N[C@H]1CC[C@H](CCn2cc(-c3ccccn3)nn2)O[C@H]1CO)c1ccc(F)cc1,-4.74%,–
O=C(Cc1ccccc1)N[C@H]1C=C[C@@H](CC(=O)N2CCOCC2)O[C@@H]1CO,-3.43%,–
COCC(=O)NC[C@H]1N[C@H](CO)[C@H]1c1ccc(C2=CCCC2)cc1,9.93%,–
CCCC(C)(C)C(=O)N1CCC1(C)C(=O)Nc1ccc(C)cc1 (centres undefined),7.71% [at 38 µM],–
Cc1noc(C)c1S(=O)(=O)Nc1ccc2c(c1)C(=O)N([C@@H](C)CO)C[C@@H](C)[C@@H](CN(C)Cc1ccccc1)OCCCC[C@H](C)O2,3.64%,–
C[C@H](CO)N1C[C@H](C)[C@H](CN(C)C(=O)Nc2cccc3ccccc23)Oc2ccc(NC(=O)Cc3ccccc3)cc2CC1=O,1.16% [at 23.5 µM],–
O=C(C[C@@H]1CC[C@H]2[C@@H](COC[C@H](O)CN2Cc2ccc(Oc3ccccc3)cc2)O1)Nc1nccs1,10.7%,–
COc1cccc(-c2ccc3c(c2)[C@H]2[C@H](CCN2C(=O)Cc2ccncc2)[C@H](CO)N3C)c1,4.27%,–
CC(C)NC(=O)N(C)C[C@H]1OCCCC[C@H](C)Oc2ccc(NC(=O)c3ccccc3)cc2C(=O)N([C@@H](C)CO)C[C@@H]1C,5.25%,–
COCCNC(=O)C[C@H]1C[C@@H]2c3cc(NC(=O)C4CCC4)ccc3O[C@@H]2[C@H](CO)O1,-3.52%,–
COc1ccc(C2=Nc3ccccc3NC(=O)C2N(C(=O)c2cc3ccccc3[nH]2)c2ccccc2)cc1 (centres undefined),-0.584%,–
O=C(NCCN1CCCCC1)[C@@H]1N[C@@H]2c3ccc(-c4ccncc4)c(=O)n3C[C@@H]2[C@H]1CO,4.58%,–
COCC(=O)N(C)C[C@H]1Oc2ncc(-c3ccccc3F)cc2C(=O)N([C@@H](C)CO)C[C@H]1C,3.82%,–
C[C@H]1CN([C@@H](C)CO)C(=O)c2cc(NC(=O)Nc3ccc(F)cc3)ccc2O[C@@H]1CN(C)S(C)(=O)=O,3.79% [at 23.5 µM],–
COc1ccc(S(=O)(=O)N[C@H]2C=C[C@H](CC(=O)N3CCC(Cc4ccccc4)CC3)O[C@@H]2CO)cc1,-8.34%,–
